Data: PubChem BioAssay (NCI)
This is part of a sample that, as a whole, favours compounds with a hit. Of some 79,000 tested, about 15% had one in any assay. A number with no mark means an inactive call. Activity calls are given as the source filed them. Cut-off read from the data, not from the text of the source: active = growth inhibition above about 70%; inactive = the rest.

Tests used:
[1] = NCI Yeast Anticancer Drug Screen. Data for the rad50 strain (AID 155);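 note: 0% = growth of vehicle-only cultures of the same strain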; conditions: S. cerevisiae rad50 strain growth inhibition; at 50.0 µM; hits give high values
In short: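 A DNA repair-deficient yeast mutant serves as the test organism; compound-induced growth inhibition is calculated against vehicle-treated cells.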

[2] = NCI Yeast Anticancer Drug Screen. Data for the mec2-1 strain (AID 157); conditions: S. cerevisiae mec2-1 strain, at 50.0 µM, hits give high values
In short: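 mec2-1 yeast strain, carrying an alteration in DNA damage repair or cell cycle control, was exposed to compounds; growth inhibition was measured relative to vehicle-treated controls.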

[3] = NCI Yeast Anticancer Drug Screen. Data for the sgs1 mgt1 strain (AID 161);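 note: 0% = growth of cultures given vehicle only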; conditions: S. cerevisiae sgs1 mgt1 strain, at 50.0 µM, hits give high values
In short: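 Compounds are added to genetically altered yeast, and growth is compared with cultures given vehicle alone to give percent inhibition.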

[4] = NCI Yeast Anticancer Drug Screen. Data for the cln2 rad14 strain (AID 165);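 note: 0% = growth equal to vehicle treated cultures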; conditions: S. cerevisiae cln2 rad14 strain, at 50.0 µM, hits give high values
In short: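 Yeast carrying cln2 and rad14 alterations (cell cycle control and DNA damage repair) were exposed to compounds. Growth inhibition was measured against vehicle-treated controls.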

[5] = NCI Yeast Anticancer Drug Screen. Data for the bub3 strain (AID 167); conditions: S. cerevisiae bub3 mutant strain, at 50.0 µM, hits give high values
In short: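 Inhibition values come from growth of compound-treated mutant yeast normalised to vehicle-treated controls.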

[6] = NCI Yeast Anticancer Drug Screen. Data for the mlh1 rad18 strain (AID 175); conditions: S. cerevisiae mlh1 rad18 strain growth inhibition; at 50.0 µM; hits give high values
In short: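 Growth inhibition of the yeast strain was measured after compound exposure and expressed relative to vehicle-treated controls. The strain carries defined defects in DNA damage repair.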

SMILES | growth inhibition [1] | growth inhibition [2] | growth inhibition [3] | growth inhibition [4] | growth inhibition [5] | growth inhibition [6]
COc1ccccc1NC(=O)C1=C(C)NC(C)=C(C(=O)Nc2ccccc2OC)C1c1cccc2ccccc12 | 28.4% | -2.35% | -18.2% | 29.4% | 6.65% | 0.5%
C/C(CC(=O)Nc1ccc(Cl)c(Cl)c1)=N/NC(=O)C[n+]1ccccc1 | 16.8% | 5.15% | 7.45% | -19.6% | 5.85% | 29.2%
CCCCCCCCCCCC(=O)N/N=C/c1ccccc1OC | -0.65% | 7.25% | -10.3% | -18.8% | 4% | 12.6%
NC(=O)N1CCCC1=O | -18.4% | -18.9% | -20.8% | -8.5% | -11.3% | -20.9%
C/C(=N\Sc1cccc([N+](=O)[O-])c1)c1ccccc1O | 91.2% (active) | 96.5% (active) | 96.2% (active) | 90.8% (active) | 94% (active) | 96% (active)
CC(=O)[O-].[Mn+3].[O-]c1ccccc1C=NCCNCCN=Cc1ccccc1[O-] | 17.9% | 8.1% | 49.6% | -7.35% | 8.3% | 51.1%
COc1ccc(OC)c2c(C(C)=O)cccc12 | -35% | -42.1% | -4.2% | -12.8% | -17.2% | -21.7%
COc1ccc2oc3c(ccc[n+]3C)c(=O)c2c1 | -22.9% | -14.7% | -12.1% | 10.9% | -2.9% | -16.9%
Fc1c(F)c(F)c(-c2nnc(-c3c(F)c(F)c(F)c(F)c3F)o2)c(F)c1F | -2.45% | 2.75% | -8.75% | -56.8% | 9.3% | 4.25%
C/C(CC(=O)NC1=CC=C(NC(=O)C/C(C)=N\Nc2ccccc2)CC1)=N/Nc1ccccc1 | 8.65% | 12% | -18.8% | -9.35% | -0.1% | 13.7%
Nc1ccc(Cl)c(S(=O)(=O)O)c1 | 21.7% | -4.35% | 7.05% | 8.4% | 10.4% | 17.1%
Cc1ccc(N2CCN(c3ccc(C)cc3)C2=C2N(c3ccc(C)cc3)CCN2c2ccc(C)cc2)cc1 | 78.5% (active) | 20.4% | 56.5% | 34.1% | 37.1% | 19.6%
O=c1cc(-c2ccc(O)cc2)oc2cc(O)cc(O)c12 | 5.85% | -5.65% | -8.45% | -43.5% | -20.9% | -14.9%
CCCCNC(=O)C(C)S(=O)(=O)c1ccc(C)cc1 (stereo unspecified) | 6.6% | 16.4% | -17.3% | -21.7% | -2% | 11.8%
O=C(CC1(O)C(=O)Nc2ccc(Br)cc21)c1ccc(Cl)cc1Cl (stereo unspecified) | 44.9% | 36.7% | 69% | 37% | 48.2% | 33.9%
CC1(Cc2ccccc2)NC(=S)NC1=O (stereo unspecified) | -1.25% | -10.8% | -9.9% | 5.75% | -1.7% | -7.35%
O=NNc1ccc(Oc2ccccc2)cn1 | 15.4% | -13.5% | -7.9% | -9% | -19.8% | -1.85%
COCC1OC(n2cc(C)c(=O)n(C)c2=O)CC1OC (stereo unspecified) | 1.2% | 7.2% | 19.9% | -7.15% | 24.4% | 8%
O=C(c1ccccc1)C1(Br)CCCCC1 | -2.1% | 11.7% | 19.8% | -8.8% | 15% | 15.9%
C[N+](C)(C)C/C=C/C[N+](C)(C)C | 9.85% | -3.1% | -5.95% | -22.3% | 0.85% | 1.85%
CCN(CC)CCN(N)CCN(CC)CC | 20.6% | -24.8% | -1.2% | -1.5% | -44.2% | -17.2%

SMILES | growth inhibition [1] | growth inhibition [2] | growth inhibition [3] | growth inhibition [4] | growth inhibition [5] | growth inhibition [6]
CC(=O)OCC1OC(n2cc([N+](=O)[O-])c(=O)[nH]c2=O)C(OC(C)=O)C(OC(C)=O)C1OC(C)=O (stereo unspecified) | -12.8% | 9.9% | -8.65% | -20% | 12.8% | -35.1%
C(CCN1CN(CCCCN2CCOCC2)CN(CCCCN2CCOCC2)C1)CN1CCOCC1 | 12.8% | 4.75% | 10.4% | -5.5% | -1.75% | 29.6%
C/C=C/C(=O)OC1CCCC1 | 30.9% | 11.7% | 23.6% | 18.9% | 10% | 23.9%
O=C1CSC(=S)N1 | -8.05% | -7.9% | 13.3% | 10.8% | -7.15% | 20.9%
O=[N+]([O-])c1ccc(CSc2ncnc3c2ncn3C2OC(CO)C(O)C2O)cc1 (stereo unspecified) | 10.7% | 22.6% | 9.5% | -7.35% | -4.05% | -17.4%
Cc1c(-c2ccc(Cl)cc2)n[nH]c1-c1[nH]nc(-c2ccc(Cl)cc2)c1C | -2.3% | -1.95% | -26.1% | 3.75% | -11.4% | -1.9%
CC(C)(C)C(=O)Nc1c(Cl)c(C2CC2)nn1-c1ccccc1 | 7.55% | -0.55% | 24.7% | 11.3% | 22.4% | 19.4%
C=C1C(=O)O[C@@H]2[C@H]1CC[C@H](C)[C@@H]1CCC(=O)[C@@]21C | 10% | -0.5% | 3.35% | 13.8% | 12.8% | 14.2%
O=C(O)Cn1ccc(=O)c2ccc([N+](=O)[O-])cc21 | 35.7% | 15.2% | 13.7% | 26.9% | 23.8% | -47.5%
Nc1ccccc1N/N=C/c1ccccc1 | -4.3% | 15.3% | -15.4% | -37.5% | -15.3% | 5.25%
[N-]=[N+]=NC1CC(n2ccc(=O)[nH]c2=O)OC1CO (stereo unspecified) | -16.6% | -21.9% | 3.3% | -13.6% | -12.8% | -6.85%
O=C(/C=C/c1ccc([N+](=O)[O-])cc1)NN=C(c1ccccc1)c1ccccc1 | -20.4% | -16.4% | -12.3% | -7.1% | -9.5% | -0.15%
CCN(CC)CCOC(=O)c1ccc(NC(=O)OCCC(C)OC(=O)Nc2ccc(C(=O)OCCN(CC)CC)cc2)cc1 (stereo unspecified) | -1.55% | 1.2% | -1.65% | -4.4% | -6.6% | 11.9%
CC(C)=CC1C(C(=O)O)C1(C)C (stereo unspecified) | 5.55% | -13.2% | 3.35% | -2.95% | 8.4% | 10.2%
CCCc1nc(NC#N)nc(C(=O)NC23CC4CC(CC(C4)C2)C3)c1C | -8.2% | -13.2% | 7.4% | 8.4% | -7.2% | -9.35%
CN(C)C(=N)N=C(N)N | -23.2% | -30.1% | -27.6% | -1.8% | -42.9% | -21.1%
C1CSCC2(COC2)CS1 | 13% | 13.6% | -9.65% | 5% | -1.55% | 14.2%
Cc1cc(OCc2ccc3ccccc3c2)ccc1Nc1cc(=O)[nH]c(=O)[nH]1 | 3.65% | 33.6% | 18.6% | -4.55% | 33.6% | 24.4%
COC(=O)c1nc(=S)[nH]c(C(=O)OC)c1C(=O)/C=C/c1ccccc1 | 0.1% | -1.7% | 8.05% | -14.2% | -1.75% | 11.8%
Cc1ccc(S(=O)c2ccccc2C(O)(C(F)(F)F)C(F)(F)F)cc1 (stereo unspecified) | 76.2% (active) | 75.8% (active) | 74.6% (active) | 59.6% | 52.1% | 75.7% (active)
